Values without a mark were called inactive. The rule behind the calls is not given here.

Sequence of L-lactate dehydrogenase (Plasmodium falciparum (isolate CDC / Honduras)) (Q27743 whole entry, looked up): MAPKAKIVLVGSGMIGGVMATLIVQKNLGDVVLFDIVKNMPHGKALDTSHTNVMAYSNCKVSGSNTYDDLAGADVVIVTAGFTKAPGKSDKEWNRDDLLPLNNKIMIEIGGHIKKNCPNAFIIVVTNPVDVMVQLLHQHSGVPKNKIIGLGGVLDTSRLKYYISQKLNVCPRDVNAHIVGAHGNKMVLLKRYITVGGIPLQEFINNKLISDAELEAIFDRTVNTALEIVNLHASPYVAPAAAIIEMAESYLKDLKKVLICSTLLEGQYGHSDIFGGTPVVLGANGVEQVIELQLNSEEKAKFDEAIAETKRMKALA

The test has as its target L-lactate dehydrogenase (Plasmodium falciparum (isolate CDC / Honduras)) (UniProt Q27743). Description: PfLDH activity inhibition – cell lysate, 3D7 strain, counter-screen for P. falciparum growth inhibition project (AID 2304).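 Note: 0% = vehicle and 100% = reference inhibitor.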 Conditions: P. falciparum 3D7 crude extract, LDH APAD/NBT absorbance; at 2 µM; active compounds read high. (In general: The purpose of a counterscreen is to sort out artefacts and off-target activity.)
In the case of `Cc1ccc(Nc2nc3cc(Nc4ccnc(Nc5cccc(CS(C)(=O)=O)c5)n4)ccc3o2)cc1`, the inhibition is 4%.
The figure for `C[C@H]1CN(Cc2ccc(-c3cccc(CNC(=O)c4cccc(C(=O)c5ccc(Cl)c(Cl)c5)c4)c3)s2)CCN1` is 3%; for `COc1cc2c(cc1C(F)(F)F)N(C(=O)Nc1ccc(Br)cn1)CC2` it is -3%; for `Brc1ccsc1-c1nc(NC2CCN(Cc3ccccc3)CC2)no1` it is -2%.
The figure for `Clc1ccc(C=NNc2ccnc3cc(Cl)ccc23)cc1` is -3%; for `Cc1cccc(Cn2ccc3c(N)nc(N)nc32)c1` it is 5%.
For `Cc1nc(Nc2ccc(F)cc2)nc(N2CCc3ccccc3[C@@H]2C)c1C`, the inhibition is -3%.
The figure for `Fc1ccccc1C=NNc1ccnc2cc(Cl)ccc12` is -2%; for `c1ccc2c3c([nH]c2c1)C(c1ccc2c(c1)CCO2)N(c1ncnc(N2CCN(CCCN4CCOCC4)CC2)n1)CC3` (stereo not given) it is -2%.
The figure for `COc1c(C2CCN(CCCCNC(=O)C=Cc3ccccc3C(F)(F)F)CC2)ccc2c1CCCC2` is -3%.
The figure for `CCS(=O)(=O)c1ccc(OC)c(Nc2nccc(-c3c(-c4cccc(NC(=O)c5c(F)cccc5F)c4)nn4ncccc34)n2)c1` is -5%.
Regarding `Clc1cccc(C=NNc2ccnc3cc(Cl)ccc23)c1`, the inhibition was -4%.
The figure for `C[C@@H]1CN(c2ccc3[nH]cc(Sc4ccc(-c5cccs5)cc4)c3c2)C[C@H](C)N1` is -4%.
The figure for `O=[N+]([O-])c1ccc(-n2nc(-c3cccnc3)n(Cc3ccco3)c2=S)c(Cl)c1` is -1%; for `COc1cc(Nc2nccc(-c3c(-c4cccc(NC(=O)c5c(F)cccc5F)c4)nn4ncccc34)n2)cc(OC)c1OC` it is 1%.
On to `Cn1cccc1C(=O)Nc1cccc(-c2nn3ccccc3c2-c2ccnc(Nc3ccc4c(c3)OCCO4)n2)c1`, for which the inhibition is 4%.
The figure for `CC(C)CN1C(=O)C(c2ccc(F)c(F)c2)=C(O)C1c1ccccc1` (stereo not given) is -7%.
For the molecule `Cc1ccc(Cn2ccc3c4c(N)nc(N)nc4ccc32)cc1`, the inhibition is -6%.
The figure for `O=C(Nc1ccccc1)Nc1cccc(-c2nn3c(OCCN4CCCC4)cccc3c2-c2ccncc2)c1` is 4%; for `Cc1ccc(-n2c(C)cc(C(=O)CN3C(=O)NC(Cc4ccccc4)C3=O)c2C)cc1` (stereo not given) it is 3%.
The figure for `Cc1csc2nc(C(C)c3ccc(NC(=O)c4cccs4)cc3)oc(=O)c12` (stereo not given) is -3%; for `Cc1nc2ccccc2n1C1C[C@H]2CC[C@@H](C1)N2CCC1(c2ccccc2)CCN(C(=O)Nc2ccc(C(F)(F)F)cc2)CC1` (stereo not given in full) it is -2%; for `COc1cc(Cc2cnc(N)nc2N)ccc1OCc1csc(-c2ccc(Cl)cc2)n1` it is 2%.
The figure for `CCn1c(-c2nonc2N)nc2c(-c3cc4ccccc4s3)ncc(C(=O)N3CCC(N)C3)c21` (stereo not given) is 5%; for `Cc1ccccc1Cn1ccc2c3c(N)nc(N)nc3ccc21` it is -4%.

By inhibition is commonly meant the relative decrease from the control value, in per cent.
